Measurements from PubChem BioAssay (NCI).
The panel holds about 79,000 compounds, 15% with a hit somewhere; the sample as a whole holds those more often. Active and inactive are the calls of the source. Cut-off read from the data, not from the text of the source: active = growth inhibition above about 70%; inactive = the rest.

Legend:
[1] = NCI Yeast Anticancer Drug Screen. Data for the rad52 strain (AID 147);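 note: 0% = growth of vehicle-treated control cultures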; conditions: S. cerevisiae rad52 mutant growth inhibition, hits give high values
In short: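 Vehicle-treated cultures served as the reference for growth inhibition of compound-exposed yeast bearing a DNA repair mutation.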

[2] = NCI Yeast Anticancer Drug Screen. Data for the wt1 strain (AID 149);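 note: 0% = growth of vehicle-treated wt1 cultures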; conditions: S. cerevisiae wt1 strain (SPY 50644) growth inhibition, hits give high values
In short: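 wt1 yeast, compound-treated; % growth inhibition vs vehicle control.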

[3] = NCI Yeast Anticancer Drug Screen. Data for the rad50EPP+ strain (AID 151);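 note: 0% = growth of vehicle-treated control cultures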; conditions: S. cerevisiae rad50 mutant strain, hits give high values
In short: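 In this screen, rad50EPP+ yeast were exposed to compounds. Growth inhibition was scored against vehicle-treated controls.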

[4] = NCI Yeast Anticancer Drug Screen. Data for the rad50 strain (AID 155);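 note: 0% = growth of vehicle-only cultures of the same strain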; conditions: S. cerevisiae rad50 strain growth inhibition, hits give high values
In short: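 Genetically altered yeast (DNA repair pathway); compound treatment; growth inhibition vs vehicle ctrl.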

[5] = NCI Yeast Anticancer Drug Screen. Data for the mec2-1 strain (AID 157); conditions: S. cerevisiae mec2-1 strain, hits give high values
In short: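 Vehicle-treated cultures served as reference for growth inhibition of compound-exposed mec2-1 yeast.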

[6] = NCI Yeast Anticancer Drug Screen. Data for the rad14 strain (AID 159);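 note: 0% = growth of vehicle-treated control cultures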; conditions: S. cerevisiae rad14 strain growth inhibition, hits give high values
In short: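 Test compounds were applied to a repair-deficient yeast strain. Its growth was then compared with that of cultures given vehicle alone, and inhibition was expressed relative to those controls.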

[7] = NCI Yeast Anticancer Drug Screen. Data for the sgs1 mgt1 strain (AID 161);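 note: 0% = growth of cultures given vehicle only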; conditions: S. cerevisiae sgs1 mgt1 strain, hits give high values
In short: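 Read-out: growth inhibition vs vehicle controls. Cells: mutant yeast strain deficient in DNA damage repair.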

[8] = NCI Yeast Anticancer Drug Screen. Data for the CLN2oe strain (AID 163);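 note: 0% = growth of vehicle-only control cultures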; conditions: S. cerevisiae CLN2oe strain, hits give high values
In short: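 Inhibition relative to vehicle-treated yeast is reported. Cells: strain with genetic alteration in cell-cycle control, grown with compound.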

[9] = NCI Yeast Anticancer Drug Screen. Data for the cln2 rad14 strain (AID 165);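 note: 0% = growth equal to vehicle treated cultures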; conditions: S. cerevisiae cln2 rad14 strain, hits give high values
In short: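 Each compound was tested on cln2 rad14 yeast. Inhibition of growth was calculated against vehicle-exposed controls.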

[10] = NCI Yeast Anticancer Drug Screen. Data for the bub3 strain (AID 167); conditions: S. cerevisiae bub3 mutant strain, hits give high values
In short: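 Yeast carrying a defined mutation is treated with each compound, and growth is compared with that of vehicle-exposed cells to give inhibition.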

[11] = NCI Yeast Anticancer Drug Screen. Data for the wt2 strain (AID 169);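 note: 0% = growth of vehicle-treated yeast cultures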; conditions: S. cerevisiae wt2 strain growth inhibition, hits give high values
In short: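 Inhibition of yeast growth was determined after compound treatment, normalised to controls receiving only vehicle.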

[12] = NCI Yeast Anticancer Drug Screen. Data for the mlh1 strain (AID 171);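 note: 0% = growth of vehicle-treated control cultures of the same strain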; conditions: S. cerevisiae mlh1 strain growth inhibition, hits give high values
In short: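 Vehicle-normalised growth inhibition of a repair- or checkpoint-altered yeast strain following compound treatment.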

[13] = NCI Yeast Anticancer Drug Screen. Data for the sgs1 strain (AID 173);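 note: 0% = growth of vehicle-only control cultures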; conditions: S. cerevisiae sgs1 mutant, hits give high values
In short: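 Screen format: yeast with repair or checkpoint alterations, compound exposure, growth read relative to vehicle.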

[14] = NCI Yeast Anticancer Drug Screen. Data for the mlh1 rad18 strain (AID 175); conditions: S. cerevisiae mlh1 rad18 strain growth inhibition, hits give high values
In short: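 Vehicle-treated cultures served as the reference for growth inhibition in a yeast strain carrying DNA damage repair alterations exposed to each compound.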

[15] = NCI Yeast Anticancer Drug Screen. Data for the rad18 strain (AID 177); conditions: S. cerevisiae rad18 mutant growth inhibition, hits give high values
In short: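 Test articles were incubated with altered yeast defective in DNA damage repair. Results are given as inhibition of growth versus vehicle.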

[16] = at 5.0 µM (retest, dose inferred, filed as 0.5)
[17] = at 50.0 µM (retest, dose inferred, filed as 5.0)

Measured: growth inhibition

CCCCCCCCCCCc1nc(N)n[nH]1
inactive: [1]; at 1.2 µM -1% | [1]; at 3.7 µM -7% | [1]; at 11.0 µM 5% | [2]; at 1.2 µM -3% | [2]; at 3.7 µM -4% | [2]; at 11.0 µM 1% | [2]; at 33.0 µM 67% | [3]; at 1.2 µM -1% | [3]; at 3.7 µM 7% | [3]; at 11.0 µM 16% | [3]; at 33.0 µM 55% | [4]; at 1.2 µM -11% | [4]; at 3.7 µM -13% | [4]; [16] -181% | [4]; at 11.0 µM -7% | [5]; at 1.2 µM -4% | [5]; at 3.7 µM 1% | [5]; [16] -48% | [5]; at 11.0 µM 0% | [6]; at 1.2 µM 5% | [6]; at 3.7 µM 1% | [6]; at 11.0 µM 7% | [6]; at 33.0 µM 65% | [7]; [16] -66% | [7]; [17] 59% | [8]; at 1.2 µM -3% | [8]; at 3.7 µM -6% | [8]; at 11.0 µM -13% | [8]; at 33.0 µM 16% | [9]; [16] -79% | [9]; [17] 62% | [10]; at 1.2 µM 5% | [10]; at 3.7 µM -2% | [10]; [16] -79% | [10]; at 11.0 µM 4% | [11]; at 1.2 µM 5% | [11]; at 3.7 µM 6% | [11]; at 11.0 µM 24% | [12]; at 1.2 µM -10% | [12]; at 3.7 µM -6% | [12]; at 11.0 µM -3% | [13]; at 1.2 µM -5% | [13]; at 3.7 µM -13% | [13]; at 11.0 µM 21% | [14]; [16] -154% | [14]; [17] 20% | [15]; at 1.2 µM -12% | [15]; at 3.7 µM -5% | [15]; at 11.0 µM -7% | [15]; at 33.0 µM 68%
active: [1]; at 33.0 µM 87% | [1]; at 100.0 µM 96% | [2]; at 100.0 µM 95% | [3]; at 100.0 µM 70% | [4]; at 33.0 µM 92% | [4]; [17] 81% | [4]; at 50.0 µM 97.1% | [4]; at 100.0 µM 96% | [5]; at 33.0 µM 73% | [5]; [17] 87% | [5]; at 50.0 µM 96.7% | [5]; at 100.0 µM 93% | [6]; at 100.0 µM 96% | [7]; at 50.0 µM 80.6% | [8]; at 100.0 µM 82% | [9]; at 50.0 µM 75.9% | [10]; at 33.0 µM 75% | [10]; [17] 88% | [10]; at 50.0 µM 95.8% | [10]; at 100.0 µM 91% | [11]; at 33.0 µM 92% | [11]; at 100.0 µM 97% | [12]; at 33.0 µM 79% | [12]; at 100.0 µM 95% | [13]; at 33.0 µM 92% | [13]; at 100.0 µM 96% | [14]; at 50.0 µM 93% | [15]; at 100.0 µM 94%

Cc1c2cc[n+](CCN3CCCCC3)cc2c(C)c2c1[nH]c1ccc(O)cc12
active: [1]; at 11.0 µM 81% | [1]; at 33.0 µM 93% | [1]; at 100.0 µM 98% | [3]; at 33.0 µM 89% | [3]; at 100.0 µM 96% | [4]; at 11.0 µM 74% | [4]; at 33.0 µM 91% | [4]; [17] 97% | [4]; at 50.0 µM 97.8% | [4]; at 100.0 µM 98% | [5]; at 100.0 µM 98% | [6]; at 100.0 µM 93% | [7]; at 50.0 µM 89.2% | [8]; at 100.0 µM 72% | [10]; at 50.0 µM 90.5% | [10]; at 100.0 µM 97% | [11]; at 100.0 µM 96% | [12]; at 100.0 µM 97% | [13]; at 100.0 µM 94% | [14]; at 50.0 µM 81.8%
inactive: [1]; at 1.2 µM 19% | [1]; at 3.7 µM 44% | [2]; at 1.2 µM 2% | [2]; at 3.7 µM 2% | [2]; at 11.0 µM 5% | [2]; at 33.0 µM 6% | [2]; at 100.0 µM 29% | [3]; at 1.2 µM 4% | [3]; at 3.7 µM 16% | [3]; at 11.0 µM 62% | [4]; at 1.2 µM 17% | [4]; at 3.7 µM 47% | [4]; [16] 36% | [5]; at 1.2 µM -2% | [5]; at 3.7 µM 3% | [5]; [16] 25% | [5]; at 11.0 µM 5% | [5]; at 33.0 µM 15% | [5]; [17] 4% | [5]; at 50.0 µM 57.5% | [6]; at 1.2 µM 1% | [6]; at 3.7 µM 12% | [6]; at 11.0 µM 1% | [6]; at 33.0 µM 14% | [7]; [16] 2% | [7]; [17] 38% | [8]; at 1.2 µM -3% | [8]; at 3.7 µM -3% | [8]; at 11.0 µM -3% | [8]; at 33.0 µM 4% | [9]; [16] 5% | [9]; [17] 6% | [9]; at 50.0 µM 30.1% | [10]; at 1.2 µM -20% | [10]; at 3.7 µM 5% | [10]; [16] 16% | [10]; at 11.0 µM -4% | [10]; at 33.0 µM -5% | [10]; [17] 28% | [11]; at 1.2 µM 5% | [11]; at 3.7 µM 4% | [11]; at 11.0 µM 5% | [11]; at 33.0 µM 12% | [12]; at 1.2 µM -5% | [12]; at 3.7 µM -4% | [12]; at 11.0 µM 0% | [12]; at 33.0 µM 8% | [13]; at 1.2 µM -1% | [13]; at 3.7 µM -2% | [13]; at 11.0 µM 1% | [13]; at 33.0 µM 12% | [14]; [16] 3% | [14]; [17] 25% | [15]; at 1.2 µM -2% | [15]; at 3.7 µM -5% | [15]; at 11.0 µM -4% | [15]; at 33.0 µM -4% | [15]; at 100.0 µM 41%
